Only some compounds are listed: those with a hit (about 4.6% of all), similar ones and a draw of the others.
sEH activator = increases human soluble epoxide hydrolase activity; purified human sEH enzymatic activity, activator screen; actives 0.04% (n = 91,000); P34913; activation, % at 2 µM; in the data active = activation above about 37%
Target sequence (P34913 whole entry, looked up): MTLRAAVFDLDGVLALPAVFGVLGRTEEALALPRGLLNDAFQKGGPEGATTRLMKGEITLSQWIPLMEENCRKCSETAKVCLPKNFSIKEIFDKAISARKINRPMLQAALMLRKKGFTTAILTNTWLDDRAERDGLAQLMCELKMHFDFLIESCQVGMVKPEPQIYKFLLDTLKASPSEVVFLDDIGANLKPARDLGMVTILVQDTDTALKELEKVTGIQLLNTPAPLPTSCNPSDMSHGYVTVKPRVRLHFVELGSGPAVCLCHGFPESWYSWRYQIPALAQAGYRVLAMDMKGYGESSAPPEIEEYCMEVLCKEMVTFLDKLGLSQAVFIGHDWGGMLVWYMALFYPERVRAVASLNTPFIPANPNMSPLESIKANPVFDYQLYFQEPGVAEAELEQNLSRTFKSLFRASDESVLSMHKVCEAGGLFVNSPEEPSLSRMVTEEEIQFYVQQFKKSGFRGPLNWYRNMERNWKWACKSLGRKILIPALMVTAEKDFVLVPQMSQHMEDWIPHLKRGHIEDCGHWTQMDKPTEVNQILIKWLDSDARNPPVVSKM
IL1B NFkB inh = blocks IL-1B driven NFkB nuclear translocation in HUVEC cells; HUVEC IL-1B NFkB p65 nuclear translocation imaging; inhibition, % at 2 µM; actives 0.43% (n = 94,000); AID 796;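 active = inhibition above about 30% together with a positive call from visual inspection of the well image, limit read from the data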;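 also: nuclear over cytoplasmic p65 intensity ratio measured by imaging; 0% = IL-1B stimulated DMSO wells and 100% = unstimulated DMSO wells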
HUVEC tox IL1B = toxic to HUVEC cells under IL-1B stimulation; HUVEC cell count loss, Hoechst imaging, IL-1B stimulated; cell count reduction, % at 2 µM; AID 845; actives 0.41% (n = 94,000);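 active = cell count reduction more than 3 SD above the screen-wide mean, cut at about 70% in these data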;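 also: normalized per plate to untreated control cells as the no-loss baseline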
Cav32 inh = inhibitors of human Cav3.2 T-type calcium channel. O95180. Cav3.2-expressing cells, Fluo-4 calcium fluorescence FDSS; stronger effect = lower value. B-score at 10 µM. actives 4% (n = 100,000). AID 449739;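 active = single-dose well whose peak fluorescence ratio is a statistical outlier from its plate by either plate-standardised score or position-corrected B-score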
sEH inh = inhibitors of human soluble epoxide hydrolase | P34913 | recombinant human sEH enzymatic activity assay | inhibition, % at 2 µM | actives 0.34% (n = 91,000) | AID 707; in the data active = inhibition above about 80%
NFkB transloc pot = enhances IL-1B driven NFkB nuclear translocation. HUVEC IL-1B NFkB p65 nuclear translocation imaging. activation, % at 2 µM. actives 0.3% (n = 94,000). AID 819;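 active = activation above 40%, about the mean plus 3 SD, also judged a hit on visual image review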;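 also: percent activation is computed from the nuclear over cytoplasmic p65 intensity ratio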
* marks the source's active call; other numbers are inactive results; . = no result given.

SMILES | sEH activator | IL1B NFkB inh | HUVEC tox IL1B | Cav32 inh | sEH inh | NFkB transloc pot
CCCOc1cccc(/C=N/NC(=O)c2csc(C)c2C)c1 | -86 | 6 | 19 | -0.93 | 86* | -6
COc1cc(/C=C(\C#N)c2nc3ccccc3[nH]2)ccc1Oc1ccc([N+](=O)[O-])cn1 | 2 | -7 | -4 | -0.22 | 1 | 7
CCOC(=O)C(CC)Sc1nnc(COc2ccc(C)cc2)n1-c1ccccc1 (centres undefined) | 14 | -6 | 38 | -7.3* | -12 | 6
O=C1OCC2=C1C(c1ccc3c(c1)OCO3)Sc1ccccc1N2 (centres undefined) | 8 | -13 | 34 | -0.7 | -7 | 13
CC1CCCN(S(=O)(=O)c2cc(Cl)ccc2Cl)C1 (centres undefined) | 11 | -17 | -26 | -2.3 | -11 | 17
COC(=O)c1oc2ccc(Br)cc2c1NC(=O)CCCN1C(=O)c2ccccc2C1=O | . | . | . | -0.31 | . | .
O=C(C1CCCCN1S(=O)(=O)c1ccccc1)N1CCCCC1 (centres undefined) | -1 | 52* | 10 | -0.003 | 0 | -52
COc1ccc(CNC(=O)C(c2ccco2)N(Cc2ccccc2)C(=O)Cc2cccs2)cc1 (centres undefined) | -2 | 12 | -5 | 0.095 | 2 | -12
Cc1ccccc1OCC(=O)N/N=C/c1ccc(Sc2nc3ccccc3s2)o1 | -14 | -5 | 2 | -6.8* | 15 | 5
CN(C)c1oc(-c2ccccc2Cl)nc1C#N | 14 | -17 | -30 | . | -13 | 17
O=C(COC(=O)C1CC(=O)N(c2nc(-c3ccccc3)cs2)C1)c1ccccc1 (centres undefined) | -4 | -1 | -11 | -0.84 | 5 | 1
O=C(NCc1ccc(Cl)cc1)c1noc2c1CCCCC2 | . | . | . | -5* | . | .
O=C(NCc1ccc(F)cc1)c1noc2c1CCCCC2 | . | . | . | -4.5 | . | .
CCN=C1SC(C(=O)Nc2cccc(C(=O)O)c2)CC(=O)N1CC (centres undefined) | . | 0 | 45 | -0.27 | . | 0
CCC(=O)c1ccc(N2CCCC2)c(F)c1 | 39* | -22 | -3 | -1.4 | -39 | 22
CC(C)N(C(=O)CSc1nn2c(=O)c(C(C)(C)C)nnc2s1)c1ccccc1 | 4 | 1 | 10 | -10* | -7 | -1
Cc1cccc(N2CCN(S(=O)(=O)c3ccc4c(c3)CCC(=O)N4)CC2C)c1 (centres undefined) | 10 | -11 | -18 | -0.93 | -10 | 11
CCOC(=O)/C(C#N)=C/c1ccc(-c2ccsc2C(=O)OC)o1 | -14 | 8 | 6 | -7* | 13 | -8
CCN(CCNC(=O)CN1CCN(Cc2ccc(Cl)cc2)C1=O)c1ccccc1 | -2 | 5 | 13 | -4* | 1 | -5
Cc1cc(C(=O)CN(Cc2ccc(F)cc2)S(=O)(=O)c2ccc3c(c2)OCCO3)c(C)n1C | -5 | -16 | -66 | -2.9* | 4 | 16
C[C@@H](C(=O)Nc1ccc2ccccc2c1)[C@H]1C[C@]1(C)[C@H](NC(=O)c1cccnc1)c1ccccc1 | . | . | . | -1.6 | . | .
CCCN1Cc2cccc(C(=O)N3CCN(c4ccccc4)CC3)c2C1=O | -1 | -32 | 94* | -1.8 | 0 | 32
CC(=O)C1=C(O)C(=O)N(c2cc(C(C)(C)C)on2)C1c1ccc(C(C)C)cc1 (centres undefined) | 2 | -6 | 7 | -4.2* | -1 | 6
O=c1c2ccccc2nc(SCc2cn3ccsc3n2)n1-c1ccccc1 | . | -14 | -5 | . | . | 13
CCCC(=O)Nc1ccc(S(=O)(=O)N2CCOCC2)cc1 | 2 | -21 | -18 | 0.41 | -2 | 21
SMILES | sEH activator | IL1B NFkB inh | HUVEC tox IL1B | Cav32 inh | sEH inh | NFkB transloc pot
CCOc1ccc(NC(=O)CN2CCN(CC(=O)Nc3ccc(Cl)c(C(F)(F)F)c3)CC2)cc1 | -6 | 4 | 33 | -6.2* | 8 | -4
CCN1CCCC1CNC(=O)CN1C(=O)COc2ccc(C)cc21 (centres undefined) | . | . | . | 0.4 | . | .
O=C(Nc1ccc2c(c1)OCCO2)C1CCN(c2nnnn2-c2ccccc2)CC1 | -33 | 1 | -3 | -0.66 | 32 | -1
C/C=C1\COC(C(=O)NCc2ccncc2)(C(F)(F)F)C=C1C=C1CCCCC1 (centres undefined) | . | . | . | -2.6 | . | .
CCOC(=O)C1=C(C)NC(=S)N(C(C)=O)C1c1ccc(Cl)cc1 (centres undefined) | -1 | -25 | -26 | -5.5* | 4 | 25
COc1ccc(-c2cc(C(=O)N3CC4(C)CC3CC(C)(C)C4)no2)cc1OC (centres undefined) | 2 | -24 | -2 | -2 | 0 | 24
CCOC(=O)N1CCC(N2C(=O)c3ccccc3C2Nc2ccccc2C)CC1 (centres undefined) | 0 | -11 | 6 | -0.23 | -1 | 11
Cc1cc(C(=O)Cn2nnc3ccccc3c2=O)c(C)n1Cc1cccs1 | -3 | 2 | -14 | -3.5* | 2 | -2
Cc1cc(C)nc(N2CCC(C(=O)NC3CCCc4ccccc43)CC2)n1 (centres undefined) | -42 | -31 | -1 | 0.99 | 42 | 31
COc1ccc(-n2c(Cc3cccn3C)nnc2SCC(=O)NCc2ccc(F)cc2)cc1 | . | . | . | -7.1* | . | .
O=C(CN(Cc1ccccc1)S(=O)(=O)c1ccc2c(c1)OCCO2)N/N=C/c1ccc(F)cc1 | -32 | -9 | -33 | . | 34 | 9
FC(F)(F)c1cc(-c2ccco2)nc(-n2cnc3ccccc32)n1 | . | 6 | -32 | 0.043 | . | -6
O=C(NCNC(=O)c1ccccc1)c1ccccc1 | 2 | -11 | 81* | 0.065 | -2 | 11
COC(=O)c1ccc(Oc2nc(C)cc(Oc3ccccc3)n2)cc1 | 9 | -27 | 90* | -2.8 | -11 | 27
O=C(NC1CCCCC1)C(c1cccs1)N(Cc1cccs1)C(=O)c1cccs1 (centres undefined) | -4 | -5 | 26 | -5.3* | 4 | 5
O=C(c1ccco1)N1CCN(c2ccc(Cl)c(Cl)c2)CC1 | -7 | 2 | -18 | -4.1* | 6 | -2
CCc1ccccc1SCc1noc(C(=O)NCC2CCCO2)c1C(=O)O (centres undefined) | 6 | 3 | -10 | 1.1 | 0 | -3
COc1cc(OC)cc(C(=O)NC2CCSC2=O)c1 (centres undefined) | -4 | -6 | 15 | 1.1 | 2 | 7
COc1ccc(CC(=O)OCC(=O)NC(=O)NC23CC4CC(CC(C4)C2)C3)cc1 | -31 | 8 | -9 | -8* | 30 | -8
O=C(CNS(=O)(=O)c1ccc(Br)cc1)N1CCN(c2ccc(F)cc2)CC1 | 1 | -32 | -4 | -7.8* | 4 | 32
CSCc1nnc(NC(=O)c2ccc(S(=O)(=O)N(CC(C)C)CC(C)C)cc2)o1 | -11 | 0 | -18 | -6* | 13 | 0
Cn1nccc1C(=O)OCC(=O)Nc1nc(-c2ccccc2)cs1 | . | . | . | -3.8* | . | .

Screening data (PubChem BioAssay)
